{"source": "PubChem BioAssay (NCATS)", "note": "Records with an inconclusive call do not appear. Entries that show only a call come without a potency. A number with no mark means an inactive call. Active and inactive are the calls of the source. Calls come from the whole dose curve; as a rule, active = well fitted cell-killing curve with a large enough effect; inconclusive = small, poorly fitted or top-dose-only effect; inactive = flat fitted curve, though single readings scatter."}
{"assay": "NCATS anti-infectives library activity on HEK293 viability as a counter-qHTS vs the C. elegans viability qHTS (AID 1745854);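 note: HEK293 cells exposed to compounds for 24 hr before the viability read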", "conditions": "HEK293 viability counter-screen; series mostly up to 41.8 µM", "how_it_was_run": "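Counter-screen for cytotoxicity: HEK293, 24 hr, 37C, compounds up to 41.7 uM final (a dilution series, 1:5). Readout CellTiter-Glo luminescence, 10 min RT. Digitonin control, 83.3 uM final.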"}
{"compound": "CC(C)C1=C2[C@H]3CC[C@@H]4[C@@]5(C)CC[C@H](OC(=O)CC(C)(C)C(=O)O)C(C)(C)[C@@H]5CC[C@@]4(C)[C@]3(C)CC[C@@]2([C@@H](O)CN(CCN(C)C)Cc2ccc(Cl)cc2)CC1=O", "Potency": "inactive"}
{"compound": "CCCCCCCCCCCCCCCCOCCCOP(=O)(O)CO[C@H](CO)Cn1ccc(N)nc1=O", "activity change, negative = cytotoxicity": "-5.25% [at 8.35 µM]"}
{"compound": "COc1ccc(/C=C/C(=O)O)cc1O", "Potency": "inactive"}
{"compound": "Cn1c(Cn2ccc(C(F)(F)F)c(Oc3cc(Cl)cc(C#N)c3)c2=O)n[nH]c1=O", "Potency": "inactive"}
{"compound": "C=C(C)[C@@H]1CC[C@]2(C(=O)O)CC[C@]3(C)[C@H](CC[C@@H]4[C@@]5(C)CC[C@H](OC(=O)CC(C)(C)C(=O)O)C(C)(C)[C@@H]5CC[C@]43C)[C@@H]12", "Potency": "inactive"}
